The supplement of paper PMC7335073
In all, about 4,100 sequences were measured (“relative CpG methylation activity (normalised to average over all NNNCGNNN flanks)”: median about 0.94, highest 2% from about 1.9 on). This excerpt belongs to a sample that is enriched for the highest values.

biological target: DNMT3B catalytic domain (mouse) (UniProt O88509); assay: relative CpG methylation activity (normalised to average over all NNNCGNNN flanks) (relative (1 = mean)); higher = more methylation of the central CpG; conditions: system: in vitro, murine catalytic domain; CpG state: hemimethylated substrate pool; residues: 558-859
Sequence (O88509 558-859): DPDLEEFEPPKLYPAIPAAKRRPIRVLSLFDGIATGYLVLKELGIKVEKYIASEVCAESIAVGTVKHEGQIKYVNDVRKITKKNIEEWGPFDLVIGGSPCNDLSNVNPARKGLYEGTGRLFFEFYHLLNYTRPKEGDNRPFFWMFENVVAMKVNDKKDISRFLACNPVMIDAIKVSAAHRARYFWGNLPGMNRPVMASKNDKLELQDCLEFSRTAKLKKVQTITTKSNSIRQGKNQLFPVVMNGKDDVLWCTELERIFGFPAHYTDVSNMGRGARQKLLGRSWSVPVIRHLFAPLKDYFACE
Procedure: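 Deep enzymology: a pool of dsDNA substrates with a central CpG flanked by 10 random nucleotides on each side was methylated by the murine DNMT3A or DNMT3B catalytic domain (0.8 mM SAM, 37 °C, 60 min). Methylation was then read out by hairpin ligation, bisulfite conversion and NGS. Values are the average methylation of each NNNCGNNN context (±3 flanks; the outer flanks are random and averaged over), normalised to the overall mean, so 1 = average activity.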

How did the “relative CpG methylation activity” value turn out when TTCCGGTC was run?
Its value is 2.04.

Which “relative CpG methylation activity” value does the source give for GTTCGGGT here?
The value was 1.37.

For ATCCGTCC, which “relative CpG methylation activity” value is on record?
The value was 1.35.

With AAGCGTGC as the sequence, how does the “relative CpG methylation activity” value read?
The value was 0.448.

ATGCGGCT was tested. Which “relative CpG methylation activity” value did it give?
The value was 1.55.

Which “relative CpG methylation activity” value does the source give for CAACGGCT here?
Its value is 1.92.

Which “relative CpG methylation activity” value does the source give for TCCCGGCA here?
Its value is 1.62.

TCACGAGA was tested. Which “relative CpG methylation activity” value did it give?
Its value is 1.96.

How did the “relative CpG methylation activity” value turn out when AATCGGCC was run?
Its value is 1.88.

With CTTCGGCT as the sequence, how does the “relative CpG methylation activity” value read?
Its value is 1.9.

TCACGGCG was tested. Which “relative CpG methylation activity” value did it give?
Its value is 1.89.

GCTCGCCC was tested. Which “relative CpG methylation activity” value did it give?
Its value is 0.844.

For GTACGCTC, which “relative CpG methylation activity” value is on record?
Its value is 1.53.

For TTACGGCA, which “relative CpG methylation activity” value is on record?
Its value is 2.04.

CTGCGCTG was tested. Which “relative CpG methylation activity” value did it give?
The value was 0.95.

How did the “relative CpG methylation activity” value turn out when TATCGGCC was run?
Its value is 2.01.

How did the “relative CpG methylation activity” value turn out when ATTCGCAG was run?
Its value is 0.453.

TTACGAGA was tested. Which “relative CpG methylation activity” value did it give?
Its value is 1.84.

For CTACGATT, which “relative CpG methylation activity” value is on record?
Its value is 1.83.

With TATCGGCA as the sequence, how does the “relative CpG methylation activity” value read?
The value was 1.95.

With GAACGGCG as the sequence, how does the “relative CpG methylation activity” value read?
Its value is 1.53.

Which “relative CpG methylation activity” value does the source give for AAACGGCG here?
The value was 1.68.

CGCCGTAC was tested. Which “relative CpG methylation activity” value did it give?
Its value is 0.561.

With ATACGTCC as the sequence, how does the “relative CpG methylation activity” value read?
The value was 1.54.

With CTTCGAGG as the sequence, how does the “relative CpG methylation activity” value read?
The value was 1.65.

ATACGAGA was tested. Which “relative CpG methylation activity” value did it give?
The value was 1.82.

TCACGAGG was tested. Which “relative CpG methylation activity” value did it give?
The value was 1.7.

Which “relative CpG methylation activity” value does the source give for TCCCGGCG here?
The value was 1.87.

ATACGGCG was tested. Which “relative CpG methylation activity” value did it give?
The value was 2.11.

CGACGGCA was tested. Which “relative CpG methylation activity” value did it give?
The value was 1.82.

CCTCGATT was tested. Which “relative CpG methylation activity” value did it give?
Its value is 1.35.

For GCACGCTG, which “relative CpG methylation activity” value is on record?
Its value is 0.98.

For GCGCGCCA, which “relative CpG methylation activity” value is on record?
Its value is 0.631.

With ACCCGATT as the sequence, how does the “relative CpG methylation activity” value read?
The value was 1.41.

How did the “relative CpG methylation activity” value turn out when CTTCGGGT was run?
The value was 1.33.

GGCCGTGG was tested. Which “relative CpG methylation activity” value did it give?
Its value is 0.0382.

ATCCGGCC was tested. Which “relative CpG methylation activity” value did it give?
The value was 1.48.

CATCGCGG was tested. Which “relative CpG methylation activity” value did it give?
Its value is 0.514.

For CTTCGAAC, which “relative CpG methylation activity” value is on record?
Its value is 1.98.

AAACGGCT was tested. Which “relative CpG methylation activity” value did it give?
The value was 1.82.

For CTCCGAGT, which “relative CpG methylation activity” value is on record?
Its value is 1.99.

With ACCCGCGA as the sequence, how does the “relative CpG methylation activity” value read?
Its value is 0.371.

With CATCGCTA as the sequence, how does the “relative CpG methylation activity” value read?
The value was 0.882.

Which “relative CpG methylation activity” value does the source give for CTACGGGC here?
Its value is 1.75.

How did the “relative CpG methylation activity” value turn out when CTACGCTA was run?
Its value is 1.47.

GAACGGCC was tested. Which “relative CpG methylation activity” value did it give?
The value was 1.81.

Which “relative CpG methylation activity” value does the source give for CTACGGTA here?
Its value is 1.81.

How did the “relative CpG methylation activity” value turn out when CTACGGTT was run?
Its value is 1.76.

GGCCGGGT was tested. Which “relative CpG methylation activity” value did it give?
Its value is 0.602.

How did the “relative CpG methylation activity” value turn out when CACCGCGT was run?
Its value is 0.402.

For CCACGGCC, which “relative CpG methylation activity” value is on record?
Its value is 1.7.

For ATCCGAAC, which “relative CpG methylation activity” value is on record?
Its value is 1.63.

With GAACGCGG as the sequence, how does the “relative CpG methylation activity” value read?
Its value is 0.853.

With AGGCGATC as the sequence, how does the “relative CpG methylation activity” value read?
Its value is 1.05.

ATACGATG was tested. Which “relative CpG methylation activity” value did it give?
The value was 1.63.

Which “relative CpG methylation activity” value does the source give for AGTCGGAT here?
Its value is 0.542.

For ATCCGGCG, which “relative CpG methylation activity” value is on record?
Its value is 1.82.

With CTACGAGG as the sequence, how does the “relative CpG methylation activity” value read?
The value was 1.68.

With CAACGGCC as the sequence, how does the “relative CpG methylation activity” value read?
Its value is 1.93.

For GTTCGTAC, which “relative CpG methylation activity” value is on record?
Its value is 1.18.

Which “relative CpG methylation activity” value does the source give for CTACGGAC here?
Its value is 1.64.

With CCACGATC as the sequence, how does the “relative CpG methylation activity” value read?
The value was 1.74.

For GTTCGGCT, which “relative CpG methylation activity” value is on record?
Its value is 1.75.

ATACGGCA was tested. Which “relative CpG methylation activity” value did it give?
The value was 2.11.

Which “relative CpG methylation activity” value does the source give for ACGCGTGA here?
Its value is 0.523.

For ATACGATA, which “relative CpG methylation activity” value is on record?
The value was 2.03.

GTACGGCG was tested. Which “relative CpG methylation activity” value did it give?
Its value is 2.05.

For TACCGGCC, which “relative CpG methylation activity” value is on record?
The value was 1.52.

For AGTCGTCA, which “relative CpG methylation activity” value is on record?
Its value is 0.379.

TTACGGTA was tested. Which “relative CpG methylation activity” value did it give?
Its value is 2.02.

How did the “relative CpG methylation activity” value turn out when ATACGGTG was run?
Its value is 1.75.

ACGCGCGA was tested. Which “relative CpG methylation activity” value did it give?
The value was 0.411.

For CAACGTCA, which “relative CpG methylation activity” value is on record?
The value was 1.15.

How did the “relative CpG methylation activity” value turn out when CTTCGGCG was run?
The value was 1.67.

With GTACGGAG as the sequence, how does the “relative CpG methylation activity” value read?
Its value is 1.39.

Which “relative CpG methylation activity” value does the source give for AAACGAGA here?
The value was 1.9.

CGCCGTAG was tested. Which “relative CpG methylation activity” value did it give?
The value was 0.147.

With GATCGATC as the sequence, how does the “relative CpG methylation activity” value read?
Its value is 1.48.

Which “relative CpG methylation activity” value does the source give for ACTCGGCC here?
The value was 1.62.

With ATTCGGCT as the sequence, how does the “relative CpG methylation activity” value read?
The value was 1.69.

AGGCGCGA was tested. Which “relative CpG methylation activity” value did it give?
The value was 0.281.

With AGACGGCG as the sequence, how does the “relative CpG methylation activity” value read?
Its value is 1.94.

For TCTCGGTT, which “relative CpG methylation activity” value is on record?
The value was 0.917.

How did the “relative CpG methylation activity” value turn out when TCACGCTT was run?
The value was 1.36.

For TTACGGGC, which “relative CpG methylation activity” value is on record?
The value was 2.03.

How did the “relative CpG methylation activity” value turn out when CGTCGATA was run?
Its value is 1.84.

With CTGCGGAA as the sequence, how does the “relative CpG methylation activity” value read?
Its value is 0.922.

Which “relative CpG methylation activity” value does the source give for CCCCGAGC here?
Its value is 1.93.

Which “relative CpG methylation activity” value does the source give for ATTCGTTC here?
The value was 0.876.

For CTCCGGCA, which “relative CpG methylation activity” value is on record?
The value was 1.88.

Which “relative CpG methylation activity” value does the source give for TTGCGAAG here?
Its value is 0.966.

Which “relative CpG methylation activity” value does the source give for ATCCGAGT here?
Its value is 1.37.

How did the “relative CpG methylation activity” value turn out when CATCGGCA was run?
The value was 1.83.

How did the “relative CpG methylation activity” value turn out when CGACGGCC was run?
Its value is 1.46.
